Hit rate of the full screen: of about 3,200 compounds, about 300 (9.4%) showed activity. This is one part of a sample in which actives are shown more often than they occur.
Tested on: A673/TR/shEF
Experiment: cell viability (LOESS-normalised, relative to median of negative controls) (log2 ratio); higher = more viable cells (less compound effect), active = hit call of the paper (over 3 MAD below the median)
Settings: treatment time: 72 h
Outline: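 For three days, A673/TR/shEF Ewing sarcoma cells in 384-well plates (1,500 per well) were treated with library compounds at two or more concentrations or with DMSO controls, after doxycycline had been added or withheld 24 h beforehand to induce EWS-FLI1 shRNA knockdown. Viability was read by CellTiter-Glo luminescence on an Envision reader. The data were LOESS-corrected per plate, divided by the median of negative controls and log2-transformed.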

[1] = 0.25 µM, library screen: screen1, EWS-FLI1 expression: high (no doxycycline)
[2] = 0.25 µM, library screen: screen1, EWS-FLI1 expression: low (doxycycline-induced shRNA knockdown)
[3] = 0.25 µM, library screen: screen2, EWS-FLI1 expression: high (no doxycycline)
[4] = 0.25 µM, library screen: screen2, EWS-FLI1 expression: low (doxycycline-induced shRNA knockdown)
[5] = 2.5 µM, library screen: screen1, EWS-FLI1 expression: high (no doxycycline)
[6] = 2.5 µM, library screen: screen1, EWS-FLI1 expression: low (doxycycline-induced shRNA knockdown)
[7] = 2.5 µM, library screen: screen2, EWS-FLI1 expression: high (no doxycycline)
[8] = 2.5 µM, library screen: screen2, EWS-FLI1 expression: low (doxycycline-induced shRNA knockdown)
[9] = 0.103 µM, library screen: screen3, EWS-FLI1 expression: high (no doxycycline)
[10] = 0.103 µM, library screen: screen3, EWS-FLI1 expression: low (doxycycline-induced shRNA knockdown)
[11] = 0.308 µM, library screen: screen3, EWS-FLI1 expression: high (no doxycycline)
[12] = 0.308 µM, library screen: screen3, EWS-FLI1 expression: low (doxycycline-induced shRNA knockdown)
[13] = 0.926 µM, library screen: screen3, EWS-FLI1 expression: high (no doxycycline)
[14] = 0.926 µM, library screen: screen3, EWS-FLI1 expression: low (doxycycline-induced shRNA knockdown)
[15] = 2.8 µM, library screen: screen3, EWS-FLI1 expression: high (no doxycycline)
[16] = 2.8 µM, library screen: screen3, EWS-FLI1 expression: low (doxycycline-induced shRNA knockdown)
[17] = 8.3 µM, library screen: screen3, EWS-FLI1 expression: high (no doxycycline)
[18] = 8.3 µM, library screen: screen3, EWS-FLI1 expression: low (doxycycline-induced shRNA knockdown)
[19] = 25 µM, library screen: screen3, EWS-FLI1 expression: high (no doxycycline)
[20] = 25 µM, library screen: screen3, EWS-FLI1 expression: low (doxycycline-induced shRNA knockdown)
[21] = 0.025 µM, library screen: screen1, EWS-FLI1 expression: high (no doxycycline)
[22] = 0.025 µM, library screen: screen1, EWS-FLI1 expression: low (doxycycline-induced shRNA knockdown)
[23] = 25 µM, library screen: screen1, EWS-FLI1 expression: high (no doxycycline)
[24] = 25 µM, library screen: screen1, EWS-FLI1 expression: low (doxycycline-induced shRNA knockdown)

Measured: cell viability (log2)

CN1[C@@H]2CC[C@@H]1CC(OC(c1ccccc1)c1ccccc1)C2 (stereo partly specified)
inactive: [1] 0.132 | [2] 0.107 | [3] 0.135 | [4] 0.0858 | [5] 0.0835 | [6] 0.0797 | [7] 0.114 | [8] 0.0926

O=C(CCCCCCC(=O)Nc1ccccc1)NO
inactive: [9] 0.0138 | [10] 0.0808 | [3] 0.16 | [4] 0.101 | [11] 0.0409 | [12] 0.115 | [13] 0.0465 | [14] 0.156 | [7] 0.0836 | [8] 0.0743 | [15] -0.083 | [16] -0.944
active: [17] -1.12 | [18] -0.391 | [19] -2.67 | [20] -1.56

O=C(Cc1ccccc1)NO
inactive: [1] 0.111 | [2] 0.0668 | [5] 0.126 | [6] 0.0445

O=C(Nc1ccccc1)Nc1ccccc1
inactive: [1] -0.0389 | [2] 0.0106 | [5] 0.0741 | [6] -0.00546

Cc1c2oc3c(C)ccc(C(=O)NC4C(=O)NC(C(C)C)C(=O)N5CCCC5C(=O)N(C)CC(=O)N(C)C(C(C)C)C(=O)OC4C)c3nc-2c(C(=O)NC2C(=O)NC(C(C)C)C(=O)N3CCCC3C(=O)N(C)CC(=O)N(C)C(C(C)C)C(=O)OC2C)c(N)c1=O (stereo unspecified)
active: [1] -4.25 | [2] -4.25 | [5] -4.23 | [6] -4.26

COc1ccc(OC)c(CN2CCN(Cc3ccc([N+](=O)[O-])cc3)CC2)c1
inactive: [1] 0.0199 | [2] 0.014 | [5] -0.0107 | [6] 0.0533

O=C(O)c1cc2cc(Cl)ccc2[nH]1
inactive: [1] 0.0631 | [2] -0.00653 | [5] 0.106 | [6] 0.0362

O=C(O)c1cc2ccccc2[nH]1
inactive: [1] 0.123 | [2] 0.0929 | [5] 0.0969 | [6] 0.132

O=C(O)c1cc2cc(F)ccc2[nH]1
inactive: [1] 0.0776 | [2] -0.00933 | [4] 0.0925 | [5] 0.156 | [6] 0.00267 | [7] 0.154 | [8] 0.0908
active: [3] -0.173

Cn1cnnc1SCC(=O)N1c2ccccc2CCc2ccccc21
inactive: [1] 0.0935 | [2] 0.0627 | [5] 0.0921 | [6] 0.0613

O=C(O)Cc1ccc(O)c(O)c1
inactive: [3] 0.133 | [4] -0.00472 | [7] 0.0419 | [8] 0.108

N#C/C(=C\c1ccc(O)c(O)c1)C(=O)NCc1ccccc1
active: [5] -0.573 | [6] -0.157 | [23] -0.423
inactive: [21] 0.245 | [22] 0.0652 | [1] 0.23 | [2] 0.104 | [3] 0.0885 | [4] 0.0797 | [7] 0.253 | [8] 0.0805 | [24] -0.0381

N#C/C(=C\c1ccc(O)c(O)c1)C(=O)Nc1ccccc1
inactive: [21] 0.188 | [22] -0.0571 | [1] 0.155 | [2] 0.0428 | [3] 0.0861 | [4] 0.0194 | [6] 0.0541 | [7] 0.105 | [8] 0.00853 | [24] 0.0298
active: [5] -0.16 | [23] -0.692

C[C@@H](NC(=O)/C(C#N)=C/c1ccc(O)c(O)c1)c1ccccc1
inactive: [3] 0.139 | [4] -0.0177 | [7] 0.152 | [8] 0.00798

CC(C)c1cc(/C=C(\C#N)C(=O)NCCCc2ccccc2)cc(C(C)C)c1O
inactive: [21] 0.249 | [22] 0.00192 | [1] 0.255 | [2] -0.0227 | [6] 0.113 | [24] 0.147
active: [5] -0.147 | [23] -0.351

C[C@H](NC(=O)/C(C#N)=C/c1ccc(O)c(O)c1)c1ccccc1
inactive: [3] 0.133 | [4] 0.0775 | [7] 0.118 | [8] 0.0876

N#C/C(=C\c1ccc(O)c(O)c1)C(=O)NCCc1ccccc1
inactive: [3] 0.142 | [4] 0.0983 | [7] 0.163 | [8] 0.0697

O=C(O)c1cc([N+](=O)[O-])ccc1NCCCc1ccccc1
inactive: [1] 0.00351 | [2] 0.0513 | [3] 0.0917 | [4] 0.092 | [5] -0.0108 | [6] 0.0086 | [7] 0.0503 | [8] 0.0316

N#C/C(=C\c1ccc(O)c(O)c1)C(=O)NCCCc1ccccc1
inactive: [3] 0.175 | [4] 0.0501 | [7] 0.049 | [8] 0.115

CC(=O)O[C@H]1CC[C@@]2(C)C(CC[C@]3(C)C2C(=O)C=C2C4[C@@H](C)[C@H](C)CC[C@]4(C(=O)O)CC[C@]23C)C1(C)C (stereo partly specified)
inactive: [1] 0.0834 | [2] -0.0467 | [5] 0.137 | [6] -0.0143

Cc1nnc(SCC(=O)N2c3cc(C)c(C)cc3-c3c(ssc3=S)C2(C)C)s1
inactive: [1] 0.0437 | [2] 0.1 | [5] 0.106 | [6] 0.371

COc1cc(CN2CCN(Cc3ccccc3Br)CC2)cc(OC)c1OC
inactive: [1] 0.141 | [2] 0.0128 | [5] 0.124 | [6] -0.0338

COCCCN1C(=O)C(=Cc2sccc2C)SC1=S
inactive: [1] 0.112 | [2] 0.0557 | [5] 0.117 | [6] -0.0013

CC1=C(C(=O)Nc2ccccc2Cl)C(c2ccc(F)cc2)NC(=S)N1 (stereo unspecified)
inactive: [1] 0.0751 | [2] -0.00334 | [5] 0.0684 | [6] -0.0806

CC(=O)CCC(=O)O
inactive: [1] 0.109 | [2] -0.0377 | [5] 0.149 | [6] 0.116

Nc1ccccc1C(=O)CC(N)C(=O)O (stereo unspecified)
inactive: [1] 0.119 | [2] 0.0475 | [5] 0.0296 | [6] 0.178

Clc1ccc(CSC(Cn2ccnc2)c2ccc(Cl)cc2Cl)cc1 (stereo unspecified)
inactive: [1] 0.0547 | [2] -0.0713 | [5] 0.0724 | [6] -0.143

Clc1ccc(COC(Cn2ccnc2)c2ccc(Cl)cc2Cl)c(Cl)c1 (stereo unspecified)
inactive: [9] 0.0363 | [10] 0.054 | [1] 0.11 | [2] -0.0145 | [11] 0.0264 | [12] 0.0988 | [13] 0.0504 | [14] 0.0737 | [5] 0.143 | [6] 0.0636 | [15] 0.00663 | [16] 0.0754 | [17] -0.0261 | [18] 0.0596 | [19] -0.0834 | [20] 0.0583

Clc1ccc(COC(Cn2ccnc2)c2ccc(Cl)cc2Cl)cc1 (stereo unspecified)
active: [19] -0.429
inactive: [9] -0.00584 | [10] 0.0214 | [1] 0.00613 | [2] -0.0476 | [11] 0.00202 | [12] -0.00564 | [13] 0.0175 | [14] 0.0368 | [5] 0.0561 | [6] 0.0348 | [15] -0.113 | [16] 0.0131 | [17] -0.0802 | [18] 0.0353 | [20] -0.0458

CSCCC(NC=O)C(=O)NC(CC(C)C)C(=O)NC(Cc1ccccc1)C(=O)O (stereo unspecified)
inactive: [1] 0.0125 | [2] 0.0891 | [5] 0.0974 | [6] 0.0808

Cn1cncc1[C@@](N)(c1ccc(Cl)cc1)c1ccc2c(c1)c(-c1cccc(Cl)c1)cc(=O)n2C
active: [11] -0.29 | [13] -0.324 | [15] -0.403 | [16] -0.128 | [17] -0.472 | [18] -0.135 | [19] -0.511 | [20] -0.303
inactive: [9] -0.139 | [10] -0.0373 | [12] -0.0603 | [14] -0.0604

COc1ccccc1C1NC(=S)NC(C)=C1C(=O)Nc1cccc(Cl)c1 (stereo unspecified)
inactive: [1] 0.0961 | [2] 0.101 | [5] 0.0795 | [6] 0.0861

O=C(O)C(O)C(O)(Cc1ccc(O)cc1)C(=O)O (stereo unspecified)
inactive: [1] 0.147 | [2] 0.0709 | [5] 0.147 | [6] 0.089

C[C@@H]1CC[C@@]2(OC1)O[C@H]1C[C@H]3[C@@H]4CC[C@H]5C[C@@H](O)CC[C@]5(C)[C@H]4C[C@@H](O)[C@]3(C)[C@H]1[C@@H]2C
inactive: [1] 0.0822 | [2] 0.0668 | [5] 0.111 | [6] 0.136

COc1ccccc1C=CC(=O)O
inactive: [1] 0.0113 | [2] -0.0457 | [5] 0.102 | [6] 0.0515

CN(C)c1ccc(C(=C2C=CC(=[N+](C)C)C=C2)c2ccc(N(C)C)cc2)cc1
inactive: [9] 0.0956 | [10] -0.0594 | [1] 0.105 | [2] 0.00922 | [11] 0.0542 | [12] 0.0588 | [13] 0.098 | [14] 0.0226 | [5] 0.0691 | [6] 0.106
active: [15] -0.295 | [16] -0.547 | [17] -2.54 | [18] -1.19 | [19] -4.26 | [20] -1.87

O=C1C=CC(=C(c2ccc(O)cc2)c2ccc(O)cc2)C=C1
inactive: [1] 0.083 | [2] 0.0465 | [5] 0.0975 | [6] 0.0767

— the supplement of paper PMC6089552
